From PubChem BioAssay (EPA / NIEHS)
Results filed as inconclusive are left out. Activity calls are given as the source filed them. The calls were made as follows, unless noted: active = hit-call score of the fitted dose curve at least 0.9, where 1 is the maximum; inconclusive = response in the unintended direction; inactive = score below 0.9.

Assays:
[1] = biological target: Bile acid receptor (Homo sapiens) (UniProt Q96RI1); test: ATG_FXR_TRANS: Attagene TRANS-FACTORIAL HepG2 Assay for Farnesoid X Receptor (FXR) (AID 2282979); settings: HepG2 Attagene TRANS FXR-GAL4 reporter transcription;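 also: hits raise reporter mRNA above DMSO so AC50 marks FXR activation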
Bile acid receptor (Homo sapiens), sequence (Q96RI1 whole entry, looked up, the tested form may be a part): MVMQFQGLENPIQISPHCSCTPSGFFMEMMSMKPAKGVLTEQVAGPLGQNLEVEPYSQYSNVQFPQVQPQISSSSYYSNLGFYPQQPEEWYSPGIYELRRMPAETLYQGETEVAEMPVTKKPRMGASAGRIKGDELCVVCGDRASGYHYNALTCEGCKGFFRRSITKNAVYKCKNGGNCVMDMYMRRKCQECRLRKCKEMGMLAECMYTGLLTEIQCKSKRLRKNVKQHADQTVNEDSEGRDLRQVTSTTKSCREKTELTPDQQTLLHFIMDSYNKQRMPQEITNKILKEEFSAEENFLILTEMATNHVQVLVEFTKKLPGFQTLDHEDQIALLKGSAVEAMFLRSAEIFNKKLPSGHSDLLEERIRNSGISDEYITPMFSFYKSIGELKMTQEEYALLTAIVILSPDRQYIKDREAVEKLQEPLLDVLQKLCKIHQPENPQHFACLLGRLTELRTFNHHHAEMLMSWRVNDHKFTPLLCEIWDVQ
Method in brief: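 Transient transfection of HepG2 with multiplexed GAL4-UAS reporter units; exogenous FXR-GAL4 chimera. Dose 24 h → TriZol RNA → oligo(dT) RT → PCR, 6-FAM primer extension, HpaI cut → CE. Gain vs DMSO.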

[2] = biological target: human Dopamine Transporter (DAT), SLC6A3 (gene 6531) (UniProt Q01959); test: NVS_TR_hDAT: NovaScreen (NVS) Transporter Assay for human Dopamine Transporter (DAT) (AID 2283374);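 also: activity means loss of bound radioligand signal relative to DMSO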
human Dopamine Transporter (DAT), SLC6A3 (gene 6531), sequence (Q01959 whole entry, looked up): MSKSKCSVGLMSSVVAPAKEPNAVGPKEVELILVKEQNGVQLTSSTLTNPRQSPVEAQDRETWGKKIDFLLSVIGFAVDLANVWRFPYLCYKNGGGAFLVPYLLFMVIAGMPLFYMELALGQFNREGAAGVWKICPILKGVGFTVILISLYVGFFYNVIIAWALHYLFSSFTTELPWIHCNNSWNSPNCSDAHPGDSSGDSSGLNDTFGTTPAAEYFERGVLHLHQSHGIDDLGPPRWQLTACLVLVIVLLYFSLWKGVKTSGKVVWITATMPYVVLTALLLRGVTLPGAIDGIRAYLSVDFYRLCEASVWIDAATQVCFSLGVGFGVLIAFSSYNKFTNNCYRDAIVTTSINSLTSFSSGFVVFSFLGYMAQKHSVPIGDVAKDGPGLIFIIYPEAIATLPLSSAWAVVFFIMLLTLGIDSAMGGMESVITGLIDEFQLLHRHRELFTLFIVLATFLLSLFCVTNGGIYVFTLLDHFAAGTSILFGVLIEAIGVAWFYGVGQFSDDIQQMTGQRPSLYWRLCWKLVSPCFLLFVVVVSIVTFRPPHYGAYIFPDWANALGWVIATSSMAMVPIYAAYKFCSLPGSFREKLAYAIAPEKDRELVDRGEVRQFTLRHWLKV
Method in brief: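 Duplicate single-point screening at 25 uM preceded concentration-series follow-up of actives. Binding was measured by competitive displacement of a radioligand from DAT protein, filter-counted by scintillation 1 h after dosing. Decrease relative to DMSO taken as activity.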

[3] = CEETOX_H295R_OHPREG: CeeTox H295R High-throughput Steroidogenesis Assay for OH-Pregnenolone (OHPREG) (AID 2283434; active = hit-call score of the fitted dose curve at least 0.9, where 1 is the maximum; inactive = score below 0.9); settings: actives raise or lower the signal
Method in brief: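 Secreted 17alpha-hydroxypregnenolone measured by HPLC-MS/MS after liquid-liquid extraction. Human adrenal H295R cells received 48 h forskolin (10 uM) stimulation before 48 h chemical exposure at 0.1% final DMSO; MTT viability in same wells; bidirectional fit against DMSO.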

[4] = CEETOX_H295R_OHPROG: CeeTox H295R High-throughput Steroidogenesis Assay for OH-Progesterone (OHPROG) (AID 2283435; active = hit-call score of the fitted dose curve at least 0.9, where 1 is the maximum; inactive = score below 0.9;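 as to AC50: 17alpha-hydroxyprogesterone secreted into medium measured by HPLC-MS/MS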); settings: actives raise or lower the signal
Method in brief: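 Medium steroid levels read by LC-MS/MS after 48 h chemical treatment (0.1% DMSO) of human adrenal H295R cells that had been forskolin-primed (10 uM, 48 h). Gain or loss fitted against DMSO; MTT cytotoxicity checked per well.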

[5] = test system: Sodium/Iodide Symporter (NIS), SLC5A5 (gene 6528); test: CPHEA_Stoker_NIS_Inhibition_RAIU: CPHEA's Radioactive Iodide Uptake (RAIU) Assay for Sodium/Iodide Symporter (NIS) Inhibition, Stoker and Laws Labs (AID 2283841)
Method in brief: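 Test chemicals, six concentrations from 0.001 to 100uM in 0.5% DMSO, were co-incubated with carrier-free 125I (final 329pM) on hNIS-HEK293T-EPA monolayers in pH 7.4 HEPES-buffered HBSS. Plates stood 2 hours at room temperature, then were washed cold and counted.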

[6] = CPHEA_Stoker_NIS_Cytotoxicity: Cytotoxicity Assessment for CPHEA's Radioactive Iodide Uptake (RAIU) Assay for Sodium/Iodide Symporter (NIS) Inhibition, Stoker and Laws Labs (AID 2283897)
Method in brief: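 Viability in hNIS-HEK293T-EPA cells is scored as a drop in luciferase-detected ATP following 2-hour room-temperature exposure (0.001–100uM; triplicate wells, three cell passages), with DMSO as negative control.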

[7] = TOX21_PR_BLA_Followup_Agonist_viability: Viability Assessment in the Tox21 HEK293 Progesterone Receptor (PR) Agonism Beta-lactamase Follow-Up Assay (AID 2283935);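 also: signal loss means lower viability so actives are cytotoxic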
Method in brief: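 Run multiplexed with the beta-lactamase FRET read, this endpoint measures ATP by CellTiter-Glo luminescence (30 min, room temperature). PR-UAS-bla HEK293T cells received compound 6 hr after plating and were then incubated 16 hr at 37C in 2% stripped serum.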

[8] = TOX21_PR_BLA_Followup_Antagonist_viability: Viability Assessment in the Tox21 HEK293 Progesterone Receptor (PR) Antagonism Beta-lactamase Follow-Up Assay (AID 2283936);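 also: cells exposed to compound with R5020 agonist for 16 h; hits lower the luminescence signal meaning cytotoxicity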
Method in brief: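 PR-UAS-bla HEK293T cells in medium with 2% charcoal-stripped FBS were treated with compounds plus R5020 for 16 hr at 37C. After the beta-lactamase read, CellTiter-Glo was added to the same wells and luminescence read after 30 min at room temperature.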

[9] = TOX21_PR_LUC_Followup_Antagonist_viability: Viability Assessment in the Tox21 HEK293 Progesterone Receptor (PR) Antagonism Luciferase Follow-Up Assay (AID 2283940)
Method in brief: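 Viability counter-readout: cellular ATP measured by luciferase luminescence after 16 h compound exposure at 37C of HEK293-PR-A-luc cells, which had been cultured in charcoal-stripped serum and seeded 5 h beforehand.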

[10] = TOX21_PR_LUC_Followup_Agonist_viability: Viability Assessment in the Tox21 HEK293 Progesterone Receptor (PR) Agonism Luciferase Follow-Up Assay (AID 2283941);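 also: loss of signal means cytotoxicity so actives lower viability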
Method in brief: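 Cytotoxicity counter-readout in the PR-A luciferase reporter line HEK293, with 16 h compound exposure at 37C after cells were cultured in charcoal-stripped serum. Cellular ATP quantified by CellTiter-Glo luminescence.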

[11] = CCTE_Deisenroth_5AR_NBTE_acceptor: CCTE's 5alpha-reductase NanoBRET Target Engagement Assay - Autofluorescence Screen, Deisenroth Lab (AID 2284321; active = hit-call score of the fitted dose curve at least 0.9, where 1 is the maximum; inactive = score below 0.9;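 also: compound fluorescence in the acceptor channel under 460 nm excitation flags autofluorescence artifacts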); settings: actives raise or lower the signal
Method in brief: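 Acceptor fluorescence intensity was read as an artifact-detection endpoint. Test chemicals at an assumed nominal 100 uM were excited at 460 nm across three independent runs. Activity was fitted bidirectionally against DMSO.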

[12] = biological target: human Caspase 5 (CASP5), CASP5 (gene 838) (UniProt P51878); test: NVS_ENZ_hCASP5: NovaScreen (NVS) Enzymatic Assay for human Caspase 5 (CASP5) (AID 2283137)
human Caspase 5 (CASP5), CASP5 (gene 838), sequence (P51878 whole entry, looked up): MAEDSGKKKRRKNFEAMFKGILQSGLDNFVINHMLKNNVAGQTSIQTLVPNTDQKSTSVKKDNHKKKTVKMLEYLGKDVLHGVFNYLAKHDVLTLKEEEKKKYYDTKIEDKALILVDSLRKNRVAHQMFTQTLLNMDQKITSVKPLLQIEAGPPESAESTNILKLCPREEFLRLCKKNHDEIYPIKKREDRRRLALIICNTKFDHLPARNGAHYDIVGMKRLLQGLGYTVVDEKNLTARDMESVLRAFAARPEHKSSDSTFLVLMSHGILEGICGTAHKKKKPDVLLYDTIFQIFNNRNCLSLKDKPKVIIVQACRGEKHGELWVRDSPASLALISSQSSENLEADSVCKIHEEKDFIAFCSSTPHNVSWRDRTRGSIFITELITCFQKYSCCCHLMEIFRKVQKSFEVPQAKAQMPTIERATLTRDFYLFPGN
Method in brief: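 Loss of fluorescent signal versus DMSO scored for E. coli-derived human CASP5 cleaving a fluorescent substrate, 2 h post-dosing; compounds first tested at 25 uM in duplicate, hits rerun in concentration series with 50 uM top concentration.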

[13] = biological target: human Peroxisome Proliferator-activated Receptor alpha (PPARa), PPARA (gene 5465) (UniProt Q07869); test: NVS_NR_hPPARa: NovaScreen (NVS) Nuclear Receptor Binding Assay for human Peroxisome Proliferator-activated Receptor alpha (PPARa) (AID 2283359);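 also: activity means loss of TR-FRET signal versus DMSO baseline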
human Peroxisome Proliferator-activated Receptor alpha (PPARa), PPARA (gene 5465), sequence (Q07869 whole entry, looked up): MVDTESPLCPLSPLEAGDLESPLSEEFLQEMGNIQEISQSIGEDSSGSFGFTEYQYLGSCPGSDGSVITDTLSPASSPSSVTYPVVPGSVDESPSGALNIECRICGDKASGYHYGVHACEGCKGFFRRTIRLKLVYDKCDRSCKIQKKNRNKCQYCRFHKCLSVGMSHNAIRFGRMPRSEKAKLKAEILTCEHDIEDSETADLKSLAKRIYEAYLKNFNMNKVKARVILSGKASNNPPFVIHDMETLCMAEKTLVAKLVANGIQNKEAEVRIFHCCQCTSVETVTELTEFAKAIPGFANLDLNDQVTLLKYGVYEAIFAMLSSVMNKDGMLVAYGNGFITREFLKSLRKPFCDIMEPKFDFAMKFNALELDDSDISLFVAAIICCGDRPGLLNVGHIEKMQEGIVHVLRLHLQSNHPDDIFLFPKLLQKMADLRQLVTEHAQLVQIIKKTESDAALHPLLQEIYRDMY
Method in brief: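 Loss of TR-FRET binding signal relative to DMSO was measured 1 h after chemical addition to extracted receptor protein. Chemicals were first tested in duplicate at 25 uM, and actives were followed up in concentration series.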

[14] = biological target: bovine Estrogen Receptor (ER), ESR1 (gene 407238) (UniProt P49884); test: NVS_NR_bER: NovaScreen (NVS) Nuclear Receptor Binding Assay for bovine Estrogen Receptor (ER) (AID 2283345);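 also: actives lower the bound radioligand count which means they displace the ER ligand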
bovine Estrogen Receptor (ER), ESR1 (gene 407238), sequence (P49884 whole entry, looked up): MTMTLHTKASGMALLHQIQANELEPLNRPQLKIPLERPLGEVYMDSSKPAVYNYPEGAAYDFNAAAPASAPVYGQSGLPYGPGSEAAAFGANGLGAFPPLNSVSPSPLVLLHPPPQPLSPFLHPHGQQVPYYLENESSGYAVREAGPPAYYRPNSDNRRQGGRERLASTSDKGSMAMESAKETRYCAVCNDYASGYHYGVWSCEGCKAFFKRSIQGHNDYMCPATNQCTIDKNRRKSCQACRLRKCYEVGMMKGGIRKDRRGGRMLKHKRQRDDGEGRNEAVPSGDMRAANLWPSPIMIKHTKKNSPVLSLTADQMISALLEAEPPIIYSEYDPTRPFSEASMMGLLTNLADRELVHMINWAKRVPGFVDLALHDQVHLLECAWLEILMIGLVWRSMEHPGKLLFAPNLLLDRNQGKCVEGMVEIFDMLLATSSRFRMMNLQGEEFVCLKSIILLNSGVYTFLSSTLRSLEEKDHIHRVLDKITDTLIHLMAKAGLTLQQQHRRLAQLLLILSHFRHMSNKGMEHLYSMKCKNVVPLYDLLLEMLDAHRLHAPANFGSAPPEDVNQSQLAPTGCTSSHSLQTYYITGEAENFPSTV
Method in brief: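 Bovine uterine membranes; tritiated or iodinated radioligand; competitive displacement; 18 h; scintillation read; DMSO negative control; 25 uM duplicates, then concentration series for actives.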

[15] = biological target: Androgen Receptor/SRC-1 Co-activator, AR (gene 367) (UniProt P10275); test: OT_AR_ARSRC1_0480: Odyssey Thera (OT) 8-hour HEK293T Protein-Complementation Assay for Androgen Receptor/SRC-1 Co-activator (AID 2283354);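 also: hits raise the complementation signal above DMSO so AC50 marks enhancers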
Androgen Receptor/SRC-1 Co-activator, AR (gene 367), sequence (P10275 whole entry, looked up): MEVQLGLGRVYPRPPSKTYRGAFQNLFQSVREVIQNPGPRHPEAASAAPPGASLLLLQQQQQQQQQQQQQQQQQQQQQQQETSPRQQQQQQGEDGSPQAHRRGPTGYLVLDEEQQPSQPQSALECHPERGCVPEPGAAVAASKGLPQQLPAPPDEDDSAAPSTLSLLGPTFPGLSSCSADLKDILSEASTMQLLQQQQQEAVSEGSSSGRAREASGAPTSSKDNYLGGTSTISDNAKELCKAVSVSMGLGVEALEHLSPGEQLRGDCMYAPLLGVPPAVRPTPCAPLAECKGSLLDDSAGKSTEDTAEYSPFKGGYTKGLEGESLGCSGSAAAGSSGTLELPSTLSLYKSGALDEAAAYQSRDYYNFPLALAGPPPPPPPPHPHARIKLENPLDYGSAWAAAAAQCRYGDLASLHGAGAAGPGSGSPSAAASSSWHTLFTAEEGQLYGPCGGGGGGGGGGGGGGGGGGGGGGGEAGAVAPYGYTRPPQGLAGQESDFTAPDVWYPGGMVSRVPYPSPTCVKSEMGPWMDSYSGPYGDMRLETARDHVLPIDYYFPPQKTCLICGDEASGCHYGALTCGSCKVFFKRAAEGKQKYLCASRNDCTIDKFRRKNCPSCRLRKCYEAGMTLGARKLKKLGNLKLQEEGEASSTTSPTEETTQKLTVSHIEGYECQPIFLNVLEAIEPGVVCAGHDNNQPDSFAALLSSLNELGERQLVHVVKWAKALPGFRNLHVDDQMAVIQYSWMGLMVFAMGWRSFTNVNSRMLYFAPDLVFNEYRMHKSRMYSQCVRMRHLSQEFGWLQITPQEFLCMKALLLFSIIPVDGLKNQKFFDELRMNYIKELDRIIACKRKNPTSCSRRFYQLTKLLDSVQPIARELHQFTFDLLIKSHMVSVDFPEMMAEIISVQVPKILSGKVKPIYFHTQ
Method in brief: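 Reconstituted split-Venus YFP signal from AR–SRC-1 interaction, read by imaging 8 h post-dose in stable HEK293T lines. The 488 nm nucleus-to-cytoplasm ratio (≥400 cells/image) was fitted upward against DMSO.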

[16] = biological target: Agonist Androgen Response Element (ARE), AR (gene 367) (UniProt P10275); test: OT_AR_ARELUC_AG_1440: Odyssey Thera (OT) 24-hour CHO-K1 Luciferase Assay for Agonist Androgen Response Element (ARE) (AID 2283379)
Agonist Androgen Response Element (ARE), AR (gene 367), sequence (P10275 whole entry, looked up): as above
Method in brief: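 Readout: luciferase bioluminescence from CHO-K1 ARE-luc cells, measured 24 h post-dosing; agonism = increased mean luminescence vs DMSO controls, fitted in positive direction.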

AR (gene 367) = AR (gene 367) (UniProt P10275); test: ACEA_AR_antagonist_80hr: ACEA Biosciences xCELLigence Real-Time Cell Analysis on Androgen Receptor Antagonism for Proliferation (AID 2283787);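 also: 22Rv1 human prostate cancer cells with growth followed by electrical impedance; hits lower the impedance growth signal relative to DMSO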
AR (gene 367), sequence (P10275 whole entry, looked up): as above
Method in brief: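 Impedance-based real-time growth of 22Rv1 prostate cells, read 80 h after dosing. Eight concentrations, 1:4 series, top 100 uM final (0.5% DMSO), n = 2; signal decrease scored against DMSO.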

[17] = biological target: Ratio of Nucleoli Translocation and Cytoplasm, AR (gene 367) (UniProt P10275); test: UPITT_HCI_U2OS_AR_TIF2_Nucleoli_Cytoplasm_Ratio_Antagonist: University of Pittsburgh U2OS Androgen Receptor-Transcriptional Intermediary Factor 2 (AR-TIF2) Antagonism High Content Imaging Assay for Ratio of Nucleoli Translocation and Cytoplasm (AID 2283999);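 also: antagonists lower the DHT-driven ratio of nucleolar to cytoplasmic red signal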
Ratio of Nucleoli Translocation and Cytoplasm, AR (gene 367), sequence (P10275 whole entry, looked up): as above
Method in brief: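 High-content imaging of red fluorescence ratio, nucleoli versus cytoplasm, in U2OS expressing AR-RFP and TIF2-GFP, fitted relative to DHT. Compounds tested once at 20 uM final, then 0.195 to 50 uM final in serial dilution.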

[18] = biological target: Ratio of Nucleoli Translocation and Cytoplasm, AR (gene 367) (UniProt P10275); test: UPITT_HCI_U2OS_AR_TIF2_Nucleoli_Cytoplasm_Ratio_Agonist: University of Pittsburgh U2OS Androgen Receptor-Transcriptional Intermediary Factor 2 (AR-TIF2) Agonism High Content Imaging Assay for Ratio of Nucleoli Translocation and Cytoplasm (AID 2284000);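 also: hits raise the red nucleolar to cytoplasm ratio above vehicle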
Method in brief: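 Compounds tested at 20 uM final in primary screen (0.2% DMSO) and 0.195-50 uM final in dose-response (0.5% DMSO). Imaging of human U2OS cells bearing RFP-AR and GFP-TIF2; endpoint is nucleoli/cytoplasm red signal ratio, positive direction relative to DMSO.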

TTR (gene 7276) = test: CCTE_GLTED_hTTR_0.125uM: CCTE's human Transthyretin (hTTR) Inhibition Assay, with 0.125uM TTR, Great Lakes Toxicology and Ecology Division (GLTED) Lab (AID 2284431; active = hit-call score of the fitted dose curve at least 0.9, where 1 is the maximum; inactive = score below 0.9;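 also: hits lower the fluorescence signal relative to DMSO baseline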)
Method in brief: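 Fluorescence (380 ex, 475 em) reported the ANSA probe remaining bound to 0.125uM human transthyretin. Chemicals were incubated with the protein for 2 hours; activity was scored as loss of signal against DMSO negative control.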

Compound: Cc1cc(C)c(C2=C(OC(=O)CC(C)(C)C)C3(CCCC3)OC2=O)c(C)c1
- outcome [1]: inactive

Compound: CC(C)(C)C(O)C(Oc1ccc(-c2ccccc2)cc1)n1cncn1 (centres undefined)
- AC50 [2]: 13.4 µM (active)
- outcome [3]: inactive
- AC50 [4]: 0.0566 µM (active)

Compound: O=[N+]([O-])C=Cc1ccccc1
- AC50 [2]: 25 µM (active)

Compound: CC(=O)c1cc2c(cc1C)C(C)(C)C(C)CC2(C)C (centres undefined)
- outcome [3]: inactive
- outcome [4]: inactive
- outcome [5]: inactive
- outcome [6]: inactive
- outcome [7]: inactive
- outcome [8]: inactive
- outcome [9]: inactive
- outcome [10]: inactive
- outcome [11]: inactive

Compound: O=c1c2ccccc2c(=O)c2c1cc(Cl)c1[nH]c3c([nH]c12)c(Cl)cc1c(=O)c2ccccc2c(=O)c13
- outcome [1]: inactive
- AC50 [12]: 0.296 µM (active)

Compound: Nc1ccccc1
- outcome [13]: inactive

Compound: CCCCCCCCCCCCCCCC[N+](C)(C)C
- AC50 [13]: 19.9 µM (active)
- AC50 [5]: 10.2 µM (active)
- outcome [6]: inactive

Compound: C=CC(=O)OCCO
- outcome [3]: inactive
- outcome [4]: inactive

Compound: O=C1C(Cl)=C(Cl)C(=O)C(Cl)=C1Cl
- AC50 [12]: 0.148 µM (active)
- outcome [14]: inactive

Compound: CCCCNP(N)(N)=S
- outcome [1]: inactive

Compound: c1cc(OCC2CO2)ccc1Cc1ccc(OCC2CO2)cc1 (centres undefined)
- outcome [14]: inactive

Compound: CC(C)c1ccc(O)cc1
- outcome [11]: inactive

Compound: C[C@]12CC[C@H]3[C@@H](CC[C@@]45O[C@@H]4C(O)=C(C#N)C[C@]35C)[C@@H]1CC[C@@H]2O
- outcome [7]: inactive
- outcome [8]: inactive
- outcome [9]: inactive
- outcome [10]: inactive

Compound: COc1cc(OC)c(OC)cc1C=O
- outcome [14]: inactive

Compound: O=C1Nc2ccc(Cl)cc2C(c2ccccc2)=NC1O (centres undefined)
- outcome [5]: inactive
- outcome [6]: inactive

Compound: N#Cc1cc(I)c(O)c(I)c1
- outcome [7]: inactive
- outcome [8]: inactive
- outcome [9]: inactive
- outcome [10]: inactive

Compound: C=CC(=O)OCC(CC)CCCC (centres undefined)
- outcome [11]: inactive

Compound: O=C(NCNC(=O)NC1C(=O)NC(=O)N1CO)NC1C(=O)NC(=O)N1CO (centres undefined)
- outcome [15]: inactive
- outcome [16]: inactive
- outcome (AR (gene 367)): inactive
- AC50 [17]: 50 µM (active)
- outcome [18]: inactive

Compound: CCOP(=O)(OCC)Oc1ccc([N+](=O)[O-])cc1
- outcome [3]: inactive
- outcome [4]: inactive
- AC50 (TTR (gene 7276)): 5.87 µM (active)

Compound: c1ccc(P(c2ccccc2)c2ccccc2)cc1
- outcome [14]: inactive

Compound: CC(C)CCCCCCCOP(=O)(Oc1ccccc1)Oc1ccccc1
- outcome [1]: inactive
